Data taken from PubChem BioAssay AID623994 (NMMLSC, 2012).
Potency and affinity values are given separately. Activity calls are given as the source filed them.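 How the source made its calls: active means compounds whose fitted concentration for half the maximal dye retention is below 100 µM; inactive means the rest.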

Target: Multidrug resistance protein CDR2 (Candida albicans (strain SC5314 / ATCC MYA-2876)) (UniProt P78595)
Test: blockers of Nile Red efflux by Candida CDR2 – S. cerevisiae AD1-8u, singleplex, Cherry Pick2 set, dose response (AID 623994)
Settings: S. cerevisiae AD1-8u expressing CaCDR2, Nile Red efflux; series mostly up to 100 µM

Multidrug resistance protein CDR2 (Candida albicans (strain SC5314 / ATCC MYA-2876)), sequence (P78595 whole entry, looked up): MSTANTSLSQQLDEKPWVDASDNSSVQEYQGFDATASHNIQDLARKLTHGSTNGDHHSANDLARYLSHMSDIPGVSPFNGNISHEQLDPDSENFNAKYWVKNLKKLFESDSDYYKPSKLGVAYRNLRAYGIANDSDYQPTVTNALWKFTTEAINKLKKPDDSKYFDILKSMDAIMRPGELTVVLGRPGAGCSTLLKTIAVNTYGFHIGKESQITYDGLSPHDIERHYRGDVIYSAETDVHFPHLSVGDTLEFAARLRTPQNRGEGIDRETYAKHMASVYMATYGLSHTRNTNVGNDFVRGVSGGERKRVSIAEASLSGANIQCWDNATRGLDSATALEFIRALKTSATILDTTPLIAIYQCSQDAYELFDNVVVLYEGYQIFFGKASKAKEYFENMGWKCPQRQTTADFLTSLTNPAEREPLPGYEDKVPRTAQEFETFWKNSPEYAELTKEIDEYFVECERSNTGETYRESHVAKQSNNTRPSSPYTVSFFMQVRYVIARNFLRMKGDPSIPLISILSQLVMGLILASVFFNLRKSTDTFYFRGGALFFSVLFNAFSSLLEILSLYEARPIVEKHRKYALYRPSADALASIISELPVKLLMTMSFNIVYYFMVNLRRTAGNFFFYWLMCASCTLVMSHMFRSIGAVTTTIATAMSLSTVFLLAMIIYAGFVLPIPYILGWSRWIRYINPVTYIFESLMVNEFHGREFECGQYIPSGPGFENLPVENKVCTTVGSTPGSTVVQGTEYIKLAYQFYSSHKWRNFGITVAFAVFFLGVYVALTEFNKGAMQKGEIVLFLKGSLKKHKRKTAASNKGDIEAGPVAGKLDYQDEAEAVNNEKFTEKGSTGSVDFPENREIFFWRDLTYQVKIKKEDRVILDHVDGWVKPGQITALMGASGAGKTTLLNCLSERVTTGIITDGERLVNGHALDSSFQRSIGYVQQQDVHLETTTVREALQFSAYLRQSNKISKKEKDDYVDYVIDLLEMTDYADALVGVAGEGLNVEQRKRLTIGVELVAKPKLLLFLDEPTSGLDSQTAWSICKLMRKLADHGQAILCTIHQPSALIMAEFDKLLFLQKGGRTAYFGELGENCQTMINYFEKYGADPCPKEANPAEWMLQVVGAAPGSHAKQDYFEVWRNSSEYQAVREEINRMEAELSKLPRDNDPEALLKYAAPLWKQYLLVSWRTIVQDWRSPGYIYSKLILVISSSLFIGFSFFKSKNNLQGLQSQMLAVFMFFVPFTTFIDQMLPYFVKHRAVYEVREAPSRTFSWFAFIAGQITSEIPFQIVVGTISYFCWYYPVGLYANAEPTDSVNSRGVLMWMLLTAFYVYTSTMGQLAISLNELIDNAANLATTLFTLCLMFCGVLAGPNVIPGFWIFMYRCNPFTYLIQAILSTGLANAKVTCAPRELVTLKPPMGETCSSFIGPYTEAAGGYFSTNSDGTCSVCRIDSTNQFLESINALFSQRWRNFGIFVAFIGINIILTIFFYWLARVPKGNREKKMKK

outcome, inactive:
Cc1ccc(N2CCN(C(=O)C3CCCN(c4ncnc5c4nc4n5CCCCC4)C3)CC2)c(C)c1 (centres undefined)
C[C@H](CO)N1C[C@H](C)[C@@H](CN(C)S(=O)(=O)c2ccccc2)Oc2c(NC(=O)Nc3ccccc3)cccc2C1=O
Cc1cccc2sc(N(CCCN(C)C)C(=O)c3ccc(Cl)s3)nc12
NS(=O)(=O)c1ccc(N2N=C(c3ccccc3)CC2c2ccccc2)cc1 (centres undefined)
CC(C)C(=O)N1CCC2(CC1)Oc1ccc(F)cc1C(=O)C21CC(c2ccc(Cl)cc2)=NO1 (centres undefined)
Cc1noc(C)c1C(=O)N1CCC2(CC1)Oc1ccc(F)cc1C(=O)C21CC(c2ccc(Cl)cc2)=NO1 (centres undefined)
CC(C)C(=O)N1CCC2(CC1)Oc1ccc(Cl)cc1C(=O)C21CC(c2ccc(Cl)cc2)=NO1 (centres undefined)
COc1ccc(C2CC(c3ccccc3)=NN2c2ccc(S(N)(=O)=O)cc2)cc1 (centres undefined)
COc1ccc(OC)c2sc(NC(=O)c3ccc(Br)s3)nc12
O=C(C1CCCN(c2ncnc3c2nc2n3CCCCC2)C1)N1CCN(c2cccc(Cl)c2)CC1 (centres undefined)
CCCCCc1cc(=O)oc2c(C(CCN3CCCC(C)C3)c3ccc(N(C)C)cc3)c(OC)cc(OC)c12 (centres undefined)
O=C(C1CCC(CNc2nc(=S)[nH]c3ccccc23)CC1)N1CCN(c2ccc(F)cc2)CC1 (centres undefined)
O=C(c1ccoc1)N1CCC2(CC1)Oc1ccc(F)cc1C(=O)C21CC(c2ccccc2)=NO1 (centres undefined)
COc1ccc(S(=O)(=O)N(C)C[C@H]2Oc3c(NC(=O)NC4CCCCC4)cccc3C(=O)N([C@H](C)CO)C[C@@H]2C)cc1
COc1cc(OC)c2ccc(=O)oc2c1C(CCN1CCCC(C)C1)c1ccc(N(C)C)cc1 (centres undefined)
CCCCNC(=O)C1CCC(CNc2nc(=S)[nH]c3ccccc23)CC1 (centres undefined)
COc1cc(OC)c2c(-c3ccccc3)cc(=O)oc2c1C(CCN1CCCC(C)C1)c1ccc(N(C)C)cc1 (centres undefined)
COc1ccc(C2CC(c3cccc(OC)c3)=NN2c2ccc(S(N)(=O)=O)cc2)cc1 (centres undefined)
COc1ccc(CN2C(=O)C(C)Nc3ncnc(N4CCN(c5ccccc5)CC4)c32)cc1 (centres undefined)
O=C1C(Cc2ccccc2)Nc2ncnc(N3CCN(c4ccccc4)CC3)c2N1Cc1ccccc1 (centres undefined)
NS(=O)(=O)c1ccc(N2N=C(c3ccccc3)CC2c2ccc(F)cc2)cc1 (centres undefined)
Cc1cc(C(=O)NC2CC(C)(C)Cc3c2cnn3-c2ccc(F)cc2)no1 (centres undefined)
O=C(/C=C/c1cccs1)N1CCC2(CC1)Oc1ccc(F)cc1C(=O)C21CC(c2ccccc2)=NO1 (centres undefined)
COc1ncccc1C(=O)NC1CCCc2c1cnn2-c1cc(C)cc(C)c1 (centres undefined)
COc1ccc(CNC(=O)C(C#N)c2nc3ccccc3nc2N2CCCC2)cc1 (centres undefined)
OCCN1CCN(CC/C=C2/c3ccccc3Sc3ccc(C(F)(F)F)cc32)CC1
CCc1ccc(C2=NN(c3ccc(S(N)(=O)=O)cc3)C(c3ccc(F)cc3)C2)cc1 (centres undefined)
CCN(CC)CCC(c1ccc(N(C)C)cc1)c1c(OC)cc(OC)c2ccc(=O)oc12 (centres undefined)
Cc1cc(C)c2sc(N(CCCN(C)C)C(=O)c3ccc(Br)s3)nc2c1
